Data: PubChem BioAssay AID1159580 (chemical genetic matrix, 2015)
“And” between values parts separate entries of the source, which are not always exact repeats. Equal values may be shown once. In all, about 5,500 compounds went through this assay and about 2,000 (36%) were called active. Inconclusive results (about 18%) are left out. The list shows a part of the results. A number with no mark means an inactive call. Rule as the data show it: active = normalized growth mostly below about 0.91 (no sharp cut-off); inconclusive = no clear call, values can overlap the other calls; inactive = mostly above about 0.92.

Assay: chemical genetic growth profiling, strain panel (AID 1159580);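 also: tested at 20 µM; growth read once vehicle control cultures reached saturation at 30 °C; 1 = growth at the plate median or of vehicle wells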
Settings: S. cerevisiae deletion strains, growth OD

In the case of `CN(C)C(=S)SSC(=S)N(C)C`, the normalized growth (locus YAL013W, strain DEP1, stronger effect = lower value) is reported as 0.0581 (active), the normalized growth (locus YAL021C, strain ccr4, stronger effect = lower value) is reported as 0.0666 (active) and the normalized growth (locus YAL026C, strain drs2, stronger effect = lower value) is reported as 0.0601 (active). For the same compound, the normalized growth (locus YAL030W, strain snc1, stronger effect = lower value) was 0.0553 (active), the normalized growth (locus YBL061C, strain skt5, stronger effect = lower value) was 0.0618 (active) and the normalized growth (locus YBR009C, strain hhf1, stronger effect = lower value) was 0.0687 (active). For the same compound, the normalized growth (locus YBR021W, strain FUR4, stronger effect = lower value) was 0.0817 (active), the normalized growth (locus YBR023C, strain chs3, stronger effect = lower value) was 0.061 (active) and the normalized growth (locus YBR171W, strain sec66, stronger effect = lower value) was 0.074 (active). For the same compound, the normalized growth (locus YBR229C, strain ROT2, stronger effect = lower value) was 0.048 (active), the normalized growth (locus YBR231C, strain swc5, stronger effect = lower value) was 0.0647 (active) and the normalized growth (locus YBR279W, strain paf1, stronger effect = lower value) was 0.0589 (active). The normalized growth (locus YCL011C, strain gbp2, stronger effect = lower value) was 0.0557 (active), the normalized growth (locus YCL016C, strain dcc1, stronger effect = lower value) was 0.0628 (active) and the normalized growth (locus YCL029C, strain bik1, stronger effect = lower value) was 0.0606 (active). For the same compound, the normalized growth (locus YCL061C, strain MRC1, stronger effect = lower value) was 0.0642 (active), the normalized growth (locus YCL069W, strain vba3, stronger effect = lower value) was 0.0641 (active) and the normalized growth (locus YCR088W, strain abp1, stronger effect = lower value) was 0.0578 (active). The normalized growth (locus YDL005C, strain med2, stronger effect = lower value) was 0.0735 (active), the normalized growth (locus YDL035C, strain GPR1, stronger effect = lower value) was 0.0496 (active) and the normalized growth (locus YDL040C, strain nat1, stronger effect = lower value) was 0.0566 (active). For the same compound, the normalized growth (locus YDL074C, strain BRE1, stronger effect = lower value) was 0.08 (active), the normalized growth (locus YDL101C, strain DUN1, stronger effect = lower value) was 0.0541 (active) and the normalized growth (locus YDL134C, strain PPH21, stronger effect = lower value) was 0.048 (active). For the same compound, the normalized growth (locus YDL185W, strain tfp1, stronger effect = lower value) was 0.967, the normalized growth (locus YDL192W, strain arf1, stronger effect = lower value) was 0.0606 (active) and the normalized growth (locus YDR001C, strain nth1, stronger effect = lower value) was 0.0555 (active). For the same compound, the normalized growth (locus YDR069C, strain doa4, stronger effect = lower value) was 0.0622 (active), the normalized growth (locus YDR101C, strain arx1, stronger effect = lower value) was 0.0568 (active) and the normalized growth (locus YDR137W, strain rgp1, stronger effect = lower value) was 0.0857 (active). For the same compound, the normalized growth (locus YDR150W, strain NUM1, stronger effect = lower value) was 0.0561 (active), the normalized growth (locus YDR159W, strain sac3, stronger effect = lower value) was 0.0951 (active) and the normalized growth (locus YDR162C, strain NBP2, stronger effect = lower value) was 0.0528 (active). The normalized growth (locus YDR195W, strain ref2) was 0.147 (active), the normalized growth (locus YDR297W, strain sur2, stronger effect = lower value) was 0.0586 (active) and the normalized growth (locus YDR318W, strain mcm21, stronger effect = lower value) was 0.0615 (active). For the same compound, the normalized growth (locus YDR334W, strain swr1, stronger effect = lower value) was 0.0607 (active), the normalized growth (locus YDR335W, strain msn5, stronger effect = lower value) was 0.0573 (active) and the normalized growth (locus YDR388W, stronger effect = lower value) was 0.0573 (active). The normalized growth (locus YDR392W, strain spt3, stronger effect = lower value) was 0.0953 (active), the normalized growth (locus YDR502C, strain sam2, stronger effect = lower value) was 0.0603 (active) and the normalized growth (locus YEL003W, strain gim4, stronger effect = lower value) was 0.0529 (active). The normalized growth (locus YEL037C, strain rad23, stronger effect = lower value) was 0.0561 (active), the normalized growth (locus YEL061C, strain CIN8 (second series), stronger effect = lower value) was 0.06 (active) and the normalized growth (locus YEL061C, strain CIN8, stronger effect = lower value) was 0.0482 (active). The normalized growth (locus YER015W, strain faa2, stronger effect = lower value) was 0.0644 (active), the normalized growth (locus YER016W, strain bim1, stronger effect = lower value) was 0.0587 (active) and the normalized growth (locus YER110C, stronger effect = lower value) was 0.0744 (active). The normalized growth (locus YER111C, strain swi4, stronger effect = lower value) was 0.0843 (active), the normalized growth (locus YER155C, strain BEM2 (second series), stronger effect = lower value) was 0.0839 (active) and the normalized growth (locus YER155C, strain BEM2, stronger effect = lower value) was 0.0634 (active). For the same compound, the normalized growth (locus YER167W, strain BCK2, stronger effect = lower value) was 0.0494 (active), the normalized growth (locus YFR010W, strain ubp6, stronger effect = lower value) was 0.067 (active) and the normalized growth (locus YGL078C, strain dbp3, stronger effect = lower value) was 0.0559 (active). The normalized growth (locus YGL086W, strain mad1, stronger effect = lower value) was 0.0545 (active), the normalized growth (locus YGL167C, strain pmr1, stronger effect = lower value) was 0.0722 (active) and the normalized growth (locus YGL173C, strain kem1, stronger effect = lower value) was 0.0644 (active). The normalized growth (locus YGL227W, strain vid30, stronger effect = lower value) was 0.0589 (active), the normalized growth (locus YGL240W, strain doc1, stronger effect = lower value) was 0.0761 (active) and the normalized growth (locus YGL248W, strain PDE1, stronger effect = lower value) was 0.0464 (active). For the same compound, the normalized growth (locus YGL253W, strain hxk2, stronger effect = lower value) was 0.0521 (active), the normalized growth (locus YGR078C, strain PAC10, stronger effect = lower value) was 0.0501 (active) and the normalized growth (locus YGR135W, strain pre9, stronger effect = lower value) was 0.0684 (active). The normalized growth (locus YGR229C, strain SMI1, stronger effect = lower value) was 0.0575 (active), the normalized growth (locus YGR252W, strain gcn5, stronger effect = lower value) was 0.158 (active) and the normalized growth (locus YHR013C, strain ard1, stronger effect = lower value) was 0.107 (active). The normalized growth (locus YHR027C, strain rpn1, stronger effect = lower value) was 0.0609 (active), the normalized growth (locus YHR030C, strain SLT2, stronger effect = lower value) was 0.0503 (active) and 0.115 (active) and the normalized growth (locus YHR079C, strain IRE1 (second series), stronger effect = lower value) was 0.0559 (active). The normalized growth (locus YHR079C, strain IRE1, stronger effect = lower value) was 0.109 (active), the normalized growth (locus YHR094C, strain hxt1, stronger effect = lower value) was 0.0581 (active) and the normalized growth (locus YHR129C, strain ARP1, stronger effect = lower value) was 0.0536 (active). For the same compound, the normalized growth (locus YHR142W, strain chs7, stronger effect = lower value) was 0.0711 (active), the normalized growth (locus YHR200W, strain rpn10, stronger effect = lower value) was 0.0592 (active) and the normalized growth (locus YIL066C, strain RNR3, stronger effect = lower value) was 0.0523 (active). For the same compound, the normalized growth (locus YIL073C, strain SPO22, stronger effect = lower value) was 0.0945 (active), the normalized growth (locus YIL125W, strain kgd1, stronger effect = lower value) was 0.0556 (active) and the normalized growth (locus YIR030C, strain dcg1, stronger effect = lower value) was 0.0579 (active). For the same compound, the normalized growth (locus YJL092W, strain hpr5, stronger effect = lower value) was 0.0561 (active), the normalized growth (locus YJL095W, strain BCK1 (second series), stronger effect = lower value) was 0.057 (active) and the normalized growth (locus YJL095W, strain BCK1, stronger effect = lower value) was 0.049 (active) and 0.102 (active). The normalized growth (locus YJL115W, strain asf1, stronger effect = lower value) was 0.0685 (active), the normalized growth (locus YJL129C, strain trk1, stronger effect = lower value) was 0.0884 (active) and the normalized growth (locus YJL134W, strain LCB3, stronger effect = lower value) was 0.0489 (active). For the same compound, the normalized growth (locus YJL154C, strain vps35, stronger effect = lower value) was 0.0623 (active), the normalized growth (locus YJL164C, strain tpk1, stronger effect = lower value) was 0.0632 (active) and the normalized growth (locus YJL166W, strain qcr8, stronger effect = lower value) was 0.0627 (active). For the same compound, the normalized growth (locus YJL168C, strain set2, stronger effect = lower value) was 0.0598 (active), the normalized growth (locus YJL187C, strain SWE1 (second series), stronger effect = lower value) was 0.0476 (active) and the normalized growth (locus YJL187C, strain SWE1, stronger effect = lower value) was 0.0566 (active). The normalized growth (locus YJR043C, strain POL32, stronger effect = lower value) was 0.0614 (active) and the normalized growth (locus YJR066W, strain TOR1, stronger effect = lower value) was 0.00175 (active).
